# N370S GC – qHTS Assay for Inhibitors and Activators of N370S glucocerebrosidase as a Potential Chaperone Treatment of Gaucher Disease; Lysosomal acid glucosylceramidase (Homo sapiens), P04062; N370S GC spleen homogenate, 4MU-glucoside fluorescence; Potency, µM (highest dose often 59.4 µM), without a hit: at the top dose activity change, negative = inhibition, hits mostly inhibitors; 0.092% of 330,000 active;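 also: potency is read from the fitted curve at half-maximal effect; 0% = full enzyme activity and -100% = no enzyme basal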
# Nrf2 ARE act – qHTS of Nrf2 Activators. AREc32 ARE-luciferase reporter (MCF7-derived line), luminescence, 24 h. 0.31% of 410,000 active. Potency, µM (doses to about 46.1 µM), for inactives: at the highest dose activation, actives largely listed as activators; also: potency is read from the fitted curve at half-maximal effect; % of control where 0% means no effect; nearly all actives have a fitted effect of over 65% in size
#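 Cells of the AREc32 ARE-luciferase line are plated in OPTI-MEM containing 5% FBS and left overnight at 37 deg C. Compounds are pinned in, incubation continues 24 hr, and firefly luciferase signal is then measured.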
# Chronic BCR inh – qHTS Assay to Find Inhibitors of Chronic Active B-Cell Receptor Signaling. Potency, µM (highest dose often 46.1 µM), for the others: at the top dose activity change, negative = inhibition, usual class: inhibitors. ABC-DLBCL IkBa-CBG/CBR reporter, luminescence ratio, 4 h. 0.05% of 340,000 active; active = well fitted inhibition curve with a large enough effect in the signal ratio, with a control signal flat, not every such curve was filed as active; inconclusive = small, poorly fitted or top-dose-only effect, or effect the other way, or a change in a side signal; the % refers to the signal ratio;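 also: potency is read from the fitted curve at half-maximal effect; plate controls were basal doxycycline-induced cells for no effect and cells given 10 µM MG132 for full effect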
#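 Concentration-response series (up to 46 uM) were applied to TMD8 dual-reporter cells for 4 h at 37C with doxycycline. Green/red ratio, after filter-overlap correction, defined %Activity; red signal alone was normalised to basal cells and zero luminescence.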
# BRCA1 expr act – qHTS Assay to Identify Small Molecule Activators of BRCA1 Expression; Potency, µM (top dose mostly 46.1 µM), for the others: at the top dose activation, usual class: activators; 1.1% of 380,000 active; MCF7-BRCA1-FFLuc reporter, luminescence, 48 h; response scale: scaled: vehicle 0%, 10 µM genistein 100%; AID 624202, 2012; also: potency is read from the fitted curve at half-maximal effect; nearly all actives have a fitted effect of over 80% in size
#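 Luminescence from a BRCA1-driven firefly luciferase in MCF7 cells was read after 48 h compound exposure at 37 C. Data normalized against DMSO and a 10microM genistein activation control, then curve-fitted across the titration.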
# Integrin act MD – qHTS for Activators of Integrin-Mediated Alleviation for Muscular Dystrophy | alpha7betagal myoblasts, beta-gal FDG fluorescence, 48 h | 0.064% of 350,000 active | Potency, µM (doses to about 38.3 µM), inactives show at the top dose activation, most hits filed as activators;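 also: potency is read from the fitted curve at half-maximal effect; 100% = response of the positive control SU9516; nearly all actives have a fitted effect of over 60% in size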
#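 alpha7betagal+/- myoblasts (passage 13, 250/well) treated 48 h at 37C with compounds at 1:260 dilution of DMSO stock. Lysed, then beta-galactosidase activity read as FDG fluorescence (ex 480/em 540) after 30 min, with pre-read for autofluorescence.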
# IL2 activator – qHTS of IL-2 Activators. AID 652025, 2013. 0.065% of 360,000 active. activation, % (series mostly up to about 46 µM). IL-2 activation reporter assay, cell-based qHTS; stimulated with anti-CD3/CD4/CD28 beads; in transgenic mouse T cells; in the data active = activation above about 50%; inconclusive = mostly about 30% to 49%; also: 0% is about no effect
#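 Screening format: compound pinned onto unstimulated transgenic mouse T cells, 60 min incubation, then anti-CD3/anti-CD4/anti-CD28 bead stimulation for 18 hours at 37 degrees C, followed by EGFP and DsRed detection.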
# Active calls of the source: *; ? = inconclusive; · = not tested or not shown; [ ] = dose if it differs, or a comment. An excerpt weighted towards active compounds, which were near 1.4% of everything screened. Unless noted, calls follow the shape of the dose curve; as a rule, active = well fitted curve in the direction sought with a large enough effect; inconclusive = small, poorly fitted or top-dose-only effect, or another doubt; inactive = no such curve, though single readings can be large; an effect the other way counts as inactive or inconclusive.
SMILES,N370S GC,Nrf2 ARE act,Chronic BCR inh,BRCA1 expr act,Integrin act MD,IL2 activator
COc1ccc(Cl)cc1NC(=O)C1COc2ccccc2O1 (centres undefined),?,3.5µM*,?,-7%,?,0
N=c1c2c(-c3ccccc3)c(-c3ccccc3)n(Cc3ccco3)c2ncn1CCCn1ccnc1,3.2µM*,6%,?,-64%,-50%,0
O=[N+]([O-])c1ccc(C2=Nc3cc(Cl)ccc3OC2)cc1,0%,13µM*,?,6%,32%,0
CCC1CCCCN1C(=O)c1ccc2nc(Cc3ccc(OC)cc3)oc2c1 (centres undefined),1%,4%,9%,11µM*,34%,-2
O=C(/C=C/c1ccccc1)Nc1cccnc1Cl,-6%,19%,?,10µM*,?,2
COc1ccc(CNC(=O)C(C#N)c2nc3ccccc3nc2N2CCCC2)cc1 (centres undefined),9%,2%,?,-25%,-6%,122*
COc1ccc([C@H]2Cc3cccc(O)c3C(=O)O2)cc1O,·,?,-19%,0%,-1%,0
CC(C)C(=O)N1CCN(c2nc3ccc(Cl)cc3s2)CC1,-3%,3%,9%,5µM*,4%,2
CC(=O)c1ccc(NC(=O)Nc2cccc(Cl)c2)cc1,15%,0%,?,7.1µM*,1%,-2
c1ccc(Cn2ncc3c(NCc4ccco4)ncnc32)cc1,-6%,4µM*,-1%,-59%,-34%,-3
Cn1c(SCC(=O)c2ccccc2)nnc1-c1ccncc1,-2%,0%,-5%,22%,14%,-2
Cc1nc(-c2ccc3c(c2)OCCO3)cs1,18%,4%,?,7.9µM*,2%,0
Cc1cc(NC(=O)C(Cl)c2ccccc2)no1 (centres undefined),2%,13µM*,?,-20%,-27%,0
O=C(COc1ccccc1C(=O)Nc1ccccc1)Nc1ccccc1Cl,·,·,·,-51%,·,·
O=c1[nH]ncc(N/N=C\c2cccs2)c1Cl,-11%,4.5µM*,?,-25%,?,-2
O=C(Cc1cccs1)N/N=C/C(Cl)=C/c1ccccc1,-2%,8%,1%,5.6µM*,0%,1
COc1ccccc1S(=O)(=O)Cc1ccc(C(=O)NC2CC2)o1,9%,0%,2%,-3%,40%,-1
CCc1ccc(C(=O)Nc2ccc3nc(C)ccc3c2)cc1,-7%,2%,-14%,3.2µM*,-5%,-3
CN1C(=O)C(=O)/C(=C(/O)c2ccc(Br)cc2)C1c1ccccc1F (centres undefined),-15%,5%,4%,-32%,?,0
Nc1nnc(/C=C/c2cccc([N+](=O)[O-])c2)s1,0%,5%,1%,16µM*,21%,3
N#Cc1cccc(S(=O)(=O)N2CCN(S(=O)(=O)c3ccc4c(c3)OCCO4)CC2)c1,·,·,·,2%,·,·
Cn1c(SCCOc2ccccc2Cl)nnc1-c1cccs1,2%,-1%,?,49%,-17%,-4
CCNc1oc(COc2cccc(C)c2)nc1C#N,5%,9%,-4%,11µM*,23%,0
CCN(Cc1ccccc1)C(=O)CCc1nnc(CCCc2ccccc2)o1,-1%,4%,13%,11µM*,2%,0
COc1ccc(C(=O)Nc2ccc(SC(F)F)cc2)cc1,10%,2%,?,1.3µM*,7%,0
SMILES,N370S GC,Nrf2 ARE act,Chronic BCR inh,BRCA1 expr act,Integrin act MD,IL2 activator
c1cncc(-c2nccc(NCc3cccs3)n2)c1,-26%,·,·,·,·,·
CC(C)Cc1ccc(/C=C/C(=O)NC2CC2)cc1,6%,3%,?,5.6µM*,-17%,0
O=C1CC(c2ccc3c(c2)OCCO3)Oc2ccc([N+](=O)[O-])cc21 (centres undefined),-9%,15%,?,3%,-5%,-1
CC(C)NC(=O)CN1CCN(C(=O)CCl)CC1,-7%,1%,1%,-15%,7.1µM*,-3
Cn1c(/C(C#N)=C/c2ccc(O)cc2)nc2ccccc21,-18%,3%,?,11µM*,-2%,-1
Cc1cnc(NC(=O)CSc2nnc(COc3ccccc3)o2)s1,1%,0%,14%,-17%,-20%,1
O=C(COC(=O)c1ccc(O)cc1)Nc1ccc2c(c1)OCCO2,·,4%,-4%,?,-2%,-1
CC(C)(C)c1ccc(NC(=O)CC2(C(F)(F)F)OCCO2)cc1,4%,0%,?,3.5µM*,9%,2
Cc1csc(SCC(=O)Nc2cc(S(=O)(=O)N(C)C)ccc2C)n1,5%,0%,-6%,-27%,-31%,0
O=c1c2ccccc2nnn1COc1ccc(F)cc1Cl,6%,3%,?,6%,18%,1
COc1ccc(C(=O)Cc2cc(OC)c(OC)cc2[N+](=O)[O-])cc1,8%,-1%,?,11µM*,14%,-2
CN1CCN(NC(=O)c2cn(-c3ccccc3)nc2-c2cccs2)CC1,-10%,0%,0%,20%,?,0
CCCN(CC(=O)Nc1ccc(Cl)cc1Cl)C(=O)/C=C/c1ccco1,14%,11µM*,?,-9%,0%,1
O=[N+]([O-])c1ccc(NN=Cc2ccco2)nc1,·,0.89µM*,·,10µM*,-13%,-1
CC(/C=C/c1ccco1)=N\NC(=O)CNc1ccc2ccccc2c1,-9%,10µM*,-11%,-67%,15%,-1
COc1cccc(Cn2cnc3c(sc4nc(C)cc(C)c43)c2=O)c1,-5%,0%,5%,-14%,32%,6
Cn1ccc(C(=O)Nc2ccc(Br)cc2Br)n1,24%,4%,?,2.2µM*,27%,0
SCc1nc2ccccc2[nH]1,·,·,·,-6%,·,·
CC1CCCC(NC(=O)COC(=O)c2cc(=O)[nH]c3ccccc23)C1C (centres undefined),·,-1%,3%,-9%,?,0
Nc1ccc(SCc2cccnc2)cc1,0%,0%,-8%,33%,-16%,0
O=C(COc1ccccc1)Nc1nc2ccccc2[nH]1,-2%,5%,?,13µM*,-7%,0
COc1cc(OC)c(/C=C/c2nccc3ccccc23)c(OC)c1,·,·,·,-51%,·,·
CC(C)CNc1ncnc2oc(-c3ccco3)c(-c3ccco3)c12,·,·,·,-12%,·,·

# Assay outcomes from PubChem.
